sPLA2-III inh: human group III sPLA2 inhibitors, primary screen, biochemical, QFRET, BODIPY PC-A2 liposome substrate; inhibition, % at 12.2 µM; 370,000 tested, 0.56% active; QFRET BODIPY PC-A2 liposome hydrolysis, fluorescence; Group 3 secretory phospholipase A2 (Homo sapiens), Q9NZ20;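 active means inhibition above mean plus 3 SD of compounds lying within the high and low control bounds, cut at about 19% in these data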;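 further: 0% = median of test compound wells and 100% = no enzyme DMSO wells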
PLC-gamma1 inh: PLC-gamma1 enzyme inhibitors, primary screen, biochemical, fluorescence, purified enzyme; fluorogenic substrate; inhibition, % at 12.2 µM; 370,000 tested, 0.84% active
ADAM10 inh: human ADAM10 inhibitors, primary screen, biochemical, QFRET, HTS | recombinant ADAM10, EDANS/DABCYL FRET peptide cleavage, 3 h | 370,000 tested, 0.62% active | inhibition, % at 7 µM | AID 720582, 2013;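 active means inhibition above a per-campaign cutoff equal to the mean of compounds falling between control-based bounds plus 3 SD, cut at about 20% in these data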;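 further: 0% = DMSO wells while the 100% control is not disclosed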
Target sequence (O14672 214-748 limits assumed): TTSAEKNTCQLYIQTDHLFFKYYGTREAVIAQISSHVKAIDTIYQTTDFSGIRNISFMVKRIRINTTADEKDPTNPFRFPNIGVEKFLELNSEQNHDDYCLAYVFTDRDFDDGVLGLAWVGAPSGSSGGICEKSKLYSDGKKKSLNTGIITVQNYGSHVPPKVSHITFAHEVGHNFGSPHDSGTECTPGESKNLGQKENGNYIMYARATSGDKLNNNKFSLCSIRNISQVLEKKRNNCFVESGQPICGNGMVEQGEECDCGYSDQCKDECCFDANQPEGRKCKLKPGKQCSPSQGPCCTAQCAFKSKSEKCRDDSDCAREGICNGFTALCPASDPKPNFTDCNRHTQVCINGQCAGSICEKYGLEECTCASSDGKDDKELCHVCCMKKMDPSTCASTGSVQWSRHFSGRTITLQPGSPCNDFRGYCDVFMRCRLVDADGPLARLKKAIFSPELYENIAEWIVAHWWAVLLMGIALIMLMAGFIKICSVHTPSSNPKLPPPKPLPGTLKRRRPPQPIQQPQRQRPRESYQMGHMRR
PLC-beta3 inh: human PLC-beta3 inhibitors, primary screen, biochemical, fluorescence; 1-phosphatidylinositol 4,5-bisphosphate phosphodiesterase beta-3 (Homo sapiens), Q01970; Purified PLC-beta3, fluorogenic substrate; inhibition, % at 12.2 µM; 370,000 tested, 0.18% active; AID 720704, 2013; in the data active means inhibition above about 11%;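 further: 0% = median of compound wells on plate and 100% = full blocker control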
ADAM17 inh: ADAM17 inhibitors, primary screen, biochemical, QFRET; recombinant ADAM17, EDANS/DABCYL FRET peptide cleavage; inhibition, % at 6.95 µM; 370,000 tested, 0.83% active; AID 720648, 2013;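 active means inhibition above the mean of compounds lying between control limits plus 3 SD, set per campaign, cut at about 8.5% in these data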;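 further: 0% = DMSO-only wells as the low control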
KLK7 zymogen act: proKLK7 zymogen activators, primary screen, biochemical, fluorescence intensity; AID 652039, 2013; 370,000 tested, 0.9% active; activation, % at 7 µM; purified proKLK7, EDANS-DABCYL substrate fluorescence; 100% is mature enzyme control, 0% vehicle; Kallikrein-7 (Homo sapiens), P49862;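 active means activation above the mean of all tested compounds plus 3 SD, computed per campaign excluding outliers beyond control limits, cut at about 13% in these data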
PLCgamma1 ctr: PLC-gamma1 enzyme inhibitors, counter-screen for PLC-beta3 inhibitor project, biochemical, fluorescence; shares compounds with PLC-gamma1 inh; 3,300 tested, 3.1% active; inhibition, % at 12.3 µM; purified PLC-gamma1, fluorogenic substrate; AID 743258, 2014
PLCb3 confirm: PLC-beta3 inhibitor confirmation, biochemical, fluorescence, purified enzyme. shares compounds with PLC-gamma1 inh. fluorogenic substrate fluorescence. inhibition, % at 12.3 µM. 3,300 tested, 1% active. AID 743261, 2014; in the data active means inhibition above about 11%
* = called active by the depositor; i = inactive; nt = no result shown. Compounds with a hit are over-represented: about 3.4% of the library has one in this group of screens. Unless noted, no stated cut-off is given here; in the data, active means inhibition above about 9.5%; inactive means the rest.

SMILES	sPLA2-III inh	PLC-gamma1 inh	ADAM10 inh	PLC-beta3 inh	ADAM17 inh	KLK7 zymogen act	PLCgamma1 ctr	PLCb3 confirm
CC(/C=N\NC(=O)c1cccnc1)c1ccccc1 (centres undefined)	9	-1	0	-1	-2	0	nt	nt
COC(=O)[C@H]1C[C@@]2(CC=C(C)C)c3ccccc3N(C(=O)OC(C)(C)C)[C@H]2N1C(=O)OC(C)(C)C	2	0	12	2	1	nt	nt	nt
CCOCCCn1c(=N)c(S(=O)(=O)c2ccccc2)cc2c(=O)n3cc(C)ccc3nc21	1	-27	-100	-43	-36	0	nt	nt
O=C1OCC(Cn2c3ccccc3c3ccccc32)O1 (centres undefined)	-23	11*	7	2	7	1	-8	-6
O=S1(=O)CCN(CCc2ccccc2)CC1	2	6	-14	12*	6	0	-8	-12
Cc1ccc(NC(=O)c2cnccn2)cc1C	8	11*	3	-1	3	1	1	-7
COC(=O)[C@]12C[C@H](CC(=O)N3CCC(c4ccccc4)CC3)C(=O)N(Cc3ccc4c(c3)OCO4)C1=C[C@H](COCc1ccccc1)O[C@@H]2C	-3	5	6	4	5	0	nt	nt
COc1ccc(-c2cc(C(=O)N3CCN(c4ccccc4)CC3)c3ccccc3n2)cc1	-6	-204	-245	-247	-76	2	nt	nt
CC(C)c1onc(C(=O)N2CCOCC2)c1[N+](=O)[O-]	3	8	10	13*	5	0	-5	-1
O=C(C(=O)N1CCC(CNS(=O)(=O)c2ccc(F)cc2)CC1)c1cc2ccccc2o1	-19	1	8	3	2	0	nt	nt
Cc1ccc(-n2c(SCC(=O)Nc3ccc(OCc4ccccc4)cc3)nnc2-c2ccccc2)cc1	0	0	-7	0	-4	1	nt	nt
C/C(=C1\SC(N2CCOCC2)=NC1=O)c1ccc(C)cc1	1	10*	1	6	5	0	-3	5
COc1ccc(CN2CCC(n3nccc3NC(=O)C3CC3)CC2)cc1O	3	1	-9	-5	-9	0	nt	nt
Cc1ccc(OCCCCNC(C)c2ccccc2)c(C)c1 (centres undefined)	-7	13*	8	-1	1	0	-3	1
COc1ccc2nc(Nc3ccccc3)sc2c1	-18	1	3	-4	3	0	nt	nt
CC(C)(C)c1ccccc1OCC(O)CN1CCN(c2ccccn2)CC1 (centres undefined)	11	12*	20	-4	4	0	0	-2
Cc1cccc2nc(-c3ccco3)c(Nc3ccccc3)n12	-1	-496	i	i	-316	4	nt	nt
O=C(NCC(=O)N(c1cccnc1)C(C(=O)NC1CCCCC1)c1ccccc1F)c1ccco1 (centres undefined)	3	11*	6	5	2	-1	2	1
CN1C(=O)C(O)(CC(=O)/C=C/c2ccco2)c2ccccc21 (centres undefined)	14	2	6	14*	4	0	-4	-2
O=C(NC(=S)N1CCc2ccccc21)c1ccccc1Br	13	11*	5	5	4	0	-3	4
COc1ccccc1C(=O)NC(=O)CSc1nnc(C)s1	5	1	-5	-10	-4	0	nt	nt
c1ccc(C(c2nnnn2C2CCCC2)N2CCN(c3nc4ccccc4s3)CC2)cc1 (centres undefined)	11	0	-10	9	0	0	nt	nt
COCc1cc(C)nc2sc(C(=O)Nc3nccs3)c(N)c12	7	i	-77	i	-20	4	nt	nt
C[C@H](CO)N1C[C@H](C)[C@H](CN(C)C(=O)Nc2cccc(F)c2)OCc2cnnn2CCCC1=O	9	1	-14	-2	-4	0	nt	nt
FC(F)(F)c1ccc(N/N=C/c2cccnc2)nc1	-1	0	2	-7	0	0	nt	nt
SMILES	sPLA2-III inh	PLC-gamma1 inh	ADAM10 inh	PLC-beta3 inh	ADAM17 inh	KLK7 zymogen act	PLCgamma1 ctr	PLCb3 confirm
COc1ccc(S(=O)(=O)N2CCc3ccccc3C2)cc1OC	-15	13*	21*	5	4	-1	-4	-4
O=C(CC1SC(=Nc2cccc3ccccc23)N(Cc2ccccn2)C1=O)Nc1ccccc1Br (centres undefined)	-13	1	-4	2	-2	1	nt	nt
O=C(c1ccc(Cl)cc1)c1cnc(-c2ccccc2)s1	0	3	-6	2	0	0	nt	nt
Cc1ccc(C(OCC(O)CNCc2ccc(F)cc2)c2ccccc2)cc1 (centres undefined)	-11	17*	8	10	7	1	3	5
O=C(CSc1nnnn1C1CCCCC1)N1CCN(C(=O)c2ccco2)CC1	-4	12*	3	-4	-1	0	-5	0
O=C(NCc1cccs1)c1cc2c(s1)CCCC2	2	11*	-2	7	-6	0	0	5
Cc1ccc(C(=O)OCc2c(C)noc2C)cc1NC(=O)c1ccco1	3	11*	6	9	7	0	5	-5
C=CCOC(=O)C1=C(C)NC(SCC(=O)N(CC)CC)=C(C#N)C1c1ccccc1 (centres undefined)	-4	-14	-17	-19	7	0	nt	nt
Cc1ncc([N+](=O)[O-])n1CCOC(=O)c1ccccc1	3	10*	8	13*	6	0	-3	0
COc1cc(-c2nc(CN3CCN(C(=O)c4ccco4)CC3)c(C)o2)ccc1F	-4	-1	-6	-4	-1	0	nt	nt
O=c1[nH]n(-c2ccc(Cl)cc2)c(=O)c(Cl)c1Cl	-1	9.8*	5	3	7	1	-8	-7
CCOC(=O)C1=C(C(=O)OCC)C2N(Cc3ccc(C#N)cc3)c3ccccc3[C@@]23C[C@@H](C(=O)OC)N(S(=O)(=O)c2ccc(C)cc2)C3=N1 (some centres undefined)	13	-3	18	1	6	-1	nt	nt

Screening results (PubChem)
